Changes are numbered by the printed parent chain. The full ranking holds about 24,000 sequences; the median of “enrichment r” is about 0.99, and the highest 2% start at about 3.7. Only a selection was taken, and the highest values are over-represented in it overall.
T1: UNK ZnF1-3 (human, UniProt Q9C0B0 31-174)
T1 sequence: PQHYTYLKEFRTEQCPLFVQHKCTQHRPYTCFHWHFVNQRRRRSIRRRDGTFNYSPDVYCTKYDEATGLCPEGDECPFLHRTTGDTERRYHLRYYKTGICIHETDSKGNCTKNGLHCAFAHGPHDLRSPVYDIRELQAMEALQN

B1: chr7:151048522:151048523:+_ENSG00000013374_ENST00000566856|hu_mus|hu_hu_hu_mus_True|18_78 (ssRNA)
RNA: GGGAGUUCUACAGUCCGACGAUCCUGUUUCUUAUUUAUUACGAUCUUGAUGUAAUUUUCUUGAAGUCCGAAAGUUUCAGCUAUUUGACACCUCAGGUCUCUACCAGUGACAUGCAAUCGGGUCUCCAACAAGCUUUUCUUAUCCAACAGAGGAUUGAGCAUCA
B2: chr19:7991675:7991676:-_ENSG00000104980_ENST00000595831|hu_hu|FALSE|FALSE (ssRNA)
RNA: GGGAGUUCUACAGUCCGACGAUCCCAAAUCUCAGGCUUAUGCACAAGAUGGAAGAGCACUGUUAAAAUUAAAAAAUGGACCUAAAGUGGCUUGGCUGACGUGGCUAGCGGGCCACUGAGCCGCGGGUCCCGGGUCCCACCCUGCAACAGAGGAUUGAGCAUCA
B3: chr19:7991675:7991676:-_ENSG00000104980_ENST00000595831|hu_hu|motif|central (ssRNA)
RNA: B2 RNA with U82G, A83G
B4: chr7:54825262:54825263:-_ENSG00000132432_ENST00000352861|hu_hu|motif|central (ssRNA)
RNA: GGGAGUUCUACAGUCCGACGAUCCCGACUUGGCUCAACAAACUGCAUUACCUGAUCCAUGACUGCCUACCCAACCGACACCGGAAAUGCCAGGGACACGUAGCACUGGAGCUUGCUGAUGGAGGCCCACCGGAACCGGAAUCCCAACAGAGGAUUGAGCAUCA
B5: 193332725_193333477_540_CDS_ENSG00000198836_ENST00000392438|human|control|control (ssRNA)
RNA: GGGAGUUCUACAGUCCGACGAUCCCACUGAUCAAAAGUCUUUUUGGCUGUGUAGCCACCCCCAACAGCCGAUCCUAGUAUGAGAUAGCGAAGUUUUAAGAGUCUCGUAGCUAAUCUUGCUGGCCAAAAAUUCCUGCGAGGCUGCAACAGAGGAUUGAGCAUCA
B6: chr11:46405157:46405158:+_ENSG00000110492_ENST00000395566|hu_hu|hu_hu_hu_mus_False|1_98 (ssRNA)
RNA: GGGAGUUCUACAGUCCGACGAUCCCCUCCCCACUUUGGCUGGGGAGUGUGGGCGUGAGAGGACAGGCGUGAUUGACAGAGCUGACAGGAAGACAAAAGGCACUGGUGGGUUAUAUCUUGGGCCUGUGGGAGAGGAGGCGUGGGCAACAGAGGAUUGAGCAUCA
B7: chr9:100883651:100883652:-_ENSG00000106789_ENST00000375077|hu_mus|FALSE|FALSE (ssRNA)
RNA: GGGAGUUCUACAGUCCGACGAUCUCCCAAGGCAAGAAGGAAGGAGCCGAGGGCGGCUUUGCUGCUUGGGUGGUCACUGUGUCAGGGGGCAGUGUUGCUCCAUUAGCCCAAGAACAUAAAAACAUAAUCUUAAAAAAAUAUGACCAACAGAGGAUUGAGCAUCA

molecular target: T1, UNK ZnF1-3; assay: nsRBNS (natural sequence RNA bind-n-seq); RBNS binding buffer (assumed for nsRBNS): 25 mM Tris pH 7.5, 150 mM KCl, 3 mM MgCl2, 0.01% Triton X-100, 500 ug/ml BSA, 20 U/ml SUPERase-In, 4 C; UNK is unkempt and MSI1 is Musashi-1; names of the RNAs are library labels; protein concentration not given here; high values mean tight binding

Binder | binding signal [enrichment R]
B1 | 0.639
B2 | 4.68
B3 | 3.81
B4 | 1.13
B5 | 1.11
B6 | 2.22
B7 | 2.88

Source: paper PMC12136788
